Reference: PubChem BioAssay (Tox21)
Where “and” joins values, the source holds several entries; their conditions need not be identical. Identical values can stand only once. Records with an inconclusive call do not appear. Entries that show only a call come without a potency. Where a structure was tested more than once in an assay, its records may differ in their call. Calls of active or inactive are those of the source. Unless noted, calls follow the shape of the full dose curve.

Assays:
[1] = Nuclear factor erythroid 2-related factor 2/antioxidant responsive element (Nrf2/ARE) small molecule agonists: qHTS cell viability counter screen in human keratinocytes (AID 1919968; active = well fitted curve in the direction sought with a large enough effect in the repeat runs; an effect the other way counts as inactive or inconclusive; also: nearly all actives have a fitted effect of over 55% in size; also: potency is read from the fitted curve at half-maximal effect)
Outline: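 In human HaCaT keratinocytes stably expressing an ARE-driven luciferase, compound exposure lasted 23 h at 37 C under 5% CO2. Viable cells are quantified with a protease-based fluorogenic reagent (CellTiter-Fluor) read 1 h after addition.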

[2] = Nuclear factor erythroid 2-related factor 2/antioxidant responsive element (Nrf2/ARE) small molecule agonists: luciferase reporter gene qHTS assay in human keratinocytes (AID 1919969); also: nearly all actives have a fitted effect of over 35% in size; also: potency is read from the fitted curve at half-maximal effect
[3] = biological target: Gonadotropin-releasing hormone receptor (Homo sapiens) (UniProt P30968); assay: Human gonadotropin-releasing hormone receptor (GnRHR) small molecule agonists, calcium flux assay in GnRHR-HEK293 cells (AID 1920063); also: nearly all actives have a fitted effect of over 35% in size
Outline: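 Intracellular calcium rise is the read-out: engineered human GnRHR HEK293 cells, dye-loaded, are exposed to DMSO-dissolved compounds and fluorescence at Ex/Em 480/540 is tracked for 3 min.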

[4] = biological target: KiSS-1 receptor (Homo sapiens) (UniProt Q969F8); assay: Human kisspeptin (KISS1R) small molecule agonists, calcium flux assay in KISS1R-HEK293 cells (AID 1920064; active = well fitted curve in the direction sought with a large enough effect in the repeat runs; an effect the other way counts as inactive or inconclusive)
Outline: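 Concentration-response testing used 15 concentrations in triplicate on human KISS1R-expressing HEK293 cells. Calcium-dependent fluorescence (Ex/Em 480/540) was followed kinetically for 3 min after compound transfer.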

[5] = p53 small molecule agonists, cell-based qHTS assay with rat liver microsomes (AID 1963578)
Outline: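 Rat liver microsome activation: microsomes 0.5 mg/mL, NADPH 0.5 mg/mL final; p53RE-bla cells, 16 h 37 C; LiveBLAzer readout, 2 h RT dark.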

[6] = p53 small molecule agonists, cell-based qHTS assay with human liver microsomes: qHTS cell viability counter screen (AID 1963579); also: nearly all actives have a fitted effect of over 45% in size
Outline: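 Luminescent CellTiter-Glo read-out, 30 min at room temperature, gauged cytotoxicity in p53RE-bla cells exposed 16 h at 37 C to DMSO-dissolved compounds with metabolic activation by human liver microsomes and NADPH, each 0.5 mg/mL final.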

[7] = p53 small molecule agonists, cell-based qHTS assay with rat liver microsomes: qHTS cell viability counter screen (AID 1963580); also: nearly all actives have a fitted effect of over 45% in size
Outline: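 Counter screen for cytotoxicity under metabolic activation: rat liver microsomes and NADPH, 0.5 mg/mL final each, added with compounds to p53RE-bla HCT-116 cells; 16 h at 37 C, then ATP luminescence read.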

[8] = p53 small molecule agonists, cell-based qHTS assay: qHTS cell viability counter screen (AID 1963581); also: nearly all actives have a fitted effect of over 45% in size
Outline: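 Luminescence from CellTiter-Glo, reflecting ATP content, serves as the cytotoxicity measure; it is taken after the 2 h reporter substrate step in HCT-116 p53RE-bla cells dosed for 16 h at 37 C.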

[9] = p53 small molecule agonists, cell-based qHTS assay (AID 1963582; active = well fitted activation curve with a large enough effect in the signal ratio in the repeat runs, not every such curve was filed as active; the % refers to the signal ratio)
Outline: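 After plating, p53RE-bla cells sat 5 h in the incubator; compounds or DMSO vehicle were pinned in; a 16 h incubation at 37 C followed; FRET substrate was added and, 2 h later at RT, fluorescence was measured.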

[10] = biological target: 5-hydroxytryptamine receptor 2A (Homo sapiens) (UniProt P28223); assay: 5-hydroxytryptamine receptor 2A (HTR2A) small molecule antagonists, cell-based qHTS assay (AID 1963586); also: nearly all actives have a fitted effect of over 45% in size
Outline: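 CHO cells stably expressing human HTR2A were plated for 18 h at 37 C, then loaded with calcium dye for 1 h. Compounds were preincubated 5 min at room temperature before DOI (4 nM solution) was added. Kinetic fluorescence was read for 3 min.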

[11] = biological target: 5-hydroxytryptamine receptor 2A (Homo sapiens) (UniProt P28223); assay: 5-hydroxytryptamine receptor 2A (HTR2A) small molecule agonists, cell-based qHTS assay (AID 1963587); also: nearly all actives have a fitted effect of over 30% in size
Outline: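 HTR2A-CHO cells, plated 18 h at 37 C/5% CO2, dye-loaded 1 h at 37 C; compounds in DMSO added by pin tool (agonist mode). Intracellular calcium flux read as kinetic fluorescence on FDSS over 2 min at 1 s intervals.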

[12] = biological target: Muscarinic acetylcholine receptor M1 (Homo sapiens) (UniProt P11229); assay: Cholinergic receptor muscarinic 1 (CHRM1) small molecule antagonists, cell-based qHTS assay (AID 1963588); also: nearly all actives have a fitted effect of over 40% in size
Outline: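 Compounds were tested at 15 concentrations in three independent runs. Dye-loaded CHRM1-CHO cells were exposed 5 min at room temperature before stimulation by acetylcholine added at 50nM. Intracellular calcium was read kinetically on FDSS for 3 min.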

[13] = biological target: Muscarinic acetylcholine receptor M1 (Homo sapiens) (UniProt P11229); assay: Cholinergic receptor muscarinic 1 (CHRM1) small molecule agonists, cell-based qHTS assay (AID 1963589); also: nearly all actives have a fitted effect of over 35% in size
Outline: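 Fluorescent calcium dye reports M1 activation in stably transfected CHO cells. Compounds, 15 concentrations, added after 1 h dye loading at 37 C; kinetic reading at 1 sec intervals.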

[14] = cAMP Responsive Elements (CRE) small molecule agonists, cell-based qHTS assay (AID 1963590)
Outline: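 Compound exposure lasted 3 h at 37 C/5% CO2 in CRE-bla HEK 293T cells grown in assay medium with 10% dialyzed FBS and 25 mM HEPES. Reporter signal came from LiveBLAzer B/G FRET substrate, 2 h, room temperature.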

[15] = cAMP Responsive Elements (CRE) small molecule antagonists, cell-based qHTS assay (AID 1963591; active = well fitted inhibition curve with a large enough effect in the signal ratio in the repeat runs, not every such curve was filed as active; the % refers to the signal ratio; also: potency is read from the fitted curve at half-maximal effect)
Outline: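 Stimulation used NKH477 at a final 0.25 uM for 3 h in compound-treated CRE-bla HEK293T cells, seeded 18 h beforehand. Reporter activity was measured with LiveBLAzer B/G FRET substrate after 2 h at room temperature.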

[16] = biological target: Beta-2 adrenergic receptor (Homo sapiens) (UniProt P07550); assay: Adrenergic beta2 receptor (ADRB2) small molecule antagonists, cell-based qHTS assay (AID 1963592); also: series mostly up to about 92 µM; nearly all actives have a fitted effect of over 50% in size
Outline: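 Assay format: CHO-ADRB2 cells, 18-20hr seeding at 37C/5% CO2, then compound plus 1nM isoproterenol agonist mix for 0.5hr RT. Homogeneous time-resolved fluorescence cAMP detection after 1hr, expressed as 665/615 nm ratio.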

[17] = biological target: Beta-2 adrenergic receptor (Homo sapiens) (UniProt P07550); assay: Adrenergic beta2 receptor (ADRB2) small molecule agonists, cell-based qHTS assay (AID 1963593);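 also: CHO cells stably overexpressing human ADRB2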
Outline: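 CHO cells stably over-expressing ADRB2 were plated overnight at 37C, then dosed with compounds plus a stimulation mix containing 100uM IBMX and 25uM Ro-20-1724 for 0.5hr at room temperature. cAMP was measured by HTRF competition, 1hr.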

[18] = biological target: D(2) dopamine receptor (Homo sapiens) (UniProt P14416); assay: Dopamine D2 receptor (DRD2) small molecule agonists, cell-based qHTS assay (AID 1963594); also: nearly all actives have a fitted effect of over 35% in size
Outline: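 HEK293 cells stably expressing DRD2 were cultured 24 h at 37 C, then given Ro20-1724 (0.1 mM final) and compounds for 10 min at room temperature. NKH477 (200nM) was then added for 30 min. cAMP was read by HTRF.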

[19] = biological target: D(2) dopamine receptor (Homo sapiens) (UniProt P14416); assay: Dopamine D2 receptor (DRD2) small molecule antagonists, cell-based qHTS assay (AID 1963595; active = well fitted inhibition curve with a large enough effect in the signal ratio in the repeat runs, with a control signal flat; the % refers to the signal ratio)
Outline: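 Readout: HTRF cAMP, cAMP-d2 competing with cellular cAMP for anti-cAMP cryptate, read after 1 h. Cells: DRD2-HEK293. Conditions: 0.1 mM Ro20-1724, 12 nM quinpirole, 200 nM NKH477, 30 min RT.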

[20] = G protein-coupled receptor (GPCR) small molecule agonists, calcium flux assay: HEK293 wild type cell line counter screen (AID 1920065); also: potency is read from the fitted curve at half-maximal effect
Outline: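 Fluorescence intensity signals activation. After overnight (18 h) culture and a 1 h calcium dye load at 37 C, compounds are added by pin tool and the plate read at 480/540 nm for 3 min in 1 s steps.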

Sequence of Muscarinic acetylcholine receptor M1 (Homo sapiens) (P11229 whole entry, looked up): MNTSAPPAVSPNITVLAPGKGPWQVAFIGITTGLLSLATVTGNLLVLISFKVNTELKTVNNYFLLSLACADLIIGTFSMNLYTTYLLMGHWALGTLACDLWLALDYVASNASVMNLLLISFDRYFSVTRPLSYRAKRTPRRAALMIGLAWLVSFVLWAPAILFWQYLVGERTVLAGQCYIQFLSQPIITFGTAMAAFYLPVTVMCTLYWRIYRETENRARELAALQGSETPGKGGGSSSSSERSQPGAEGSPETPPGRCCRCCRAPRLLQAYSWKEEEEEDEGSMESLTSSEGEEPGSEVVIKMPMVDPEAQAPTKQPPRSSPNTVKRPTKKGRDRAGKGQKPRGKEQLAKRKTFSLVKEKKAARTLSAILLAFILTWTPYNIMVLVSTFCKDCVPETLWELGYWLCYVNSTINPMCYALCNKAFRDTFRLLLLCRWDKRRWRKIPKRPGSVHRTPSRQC
Sequence of 5-hydroxytryptamine receptor 2A (Homo sapiens) (P28223 whole entry, looked up): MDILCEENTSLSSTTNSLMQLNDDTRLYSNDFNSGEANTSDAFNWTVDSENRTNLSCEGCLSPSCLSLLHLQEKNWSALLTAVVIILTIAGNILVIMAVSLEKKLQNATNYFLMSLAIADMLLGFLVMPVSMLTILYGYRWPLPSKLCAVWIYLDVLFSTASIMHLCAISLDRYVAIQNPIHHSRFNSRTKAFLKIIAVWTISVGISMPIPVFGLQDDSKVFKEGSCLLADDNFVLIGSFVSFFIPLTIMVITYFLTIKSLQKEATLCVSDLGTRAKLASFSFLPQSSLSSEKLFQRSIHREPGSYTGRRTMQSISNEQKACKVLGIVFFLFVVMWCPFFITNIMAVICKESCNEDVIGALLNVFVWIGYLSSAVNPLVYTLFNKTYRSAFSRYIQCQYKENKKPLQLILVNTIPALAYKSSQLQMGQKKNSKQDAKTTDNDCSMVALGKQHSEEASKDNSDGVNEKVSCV
Sequence of Beta-2 adrenergic receptor (Homo sapiens) (P07550 whole entry, looked up): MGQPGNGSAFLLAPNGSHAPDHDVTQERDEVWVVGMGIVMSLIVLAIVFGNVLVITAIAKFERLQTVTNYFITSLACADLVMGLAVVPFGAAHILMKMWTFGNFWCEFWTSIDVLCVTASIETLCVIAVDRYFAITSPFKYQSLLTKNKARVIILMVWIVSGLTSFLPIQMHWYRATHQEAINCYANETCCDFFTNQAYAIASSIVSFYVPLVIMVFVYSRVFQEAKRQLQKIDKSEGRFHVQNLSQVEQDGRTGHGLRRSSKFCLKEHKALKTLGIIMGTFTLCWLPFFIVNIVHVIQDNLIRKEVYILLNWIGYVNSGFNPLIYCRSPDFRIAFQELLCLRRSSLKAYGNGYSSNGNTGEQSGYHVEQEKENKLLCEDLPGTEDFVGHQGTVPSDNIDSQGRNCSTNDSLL
Sequence of KiSS-1 receptor (Homo sapiens) (Q969F8 whole entry, looked up): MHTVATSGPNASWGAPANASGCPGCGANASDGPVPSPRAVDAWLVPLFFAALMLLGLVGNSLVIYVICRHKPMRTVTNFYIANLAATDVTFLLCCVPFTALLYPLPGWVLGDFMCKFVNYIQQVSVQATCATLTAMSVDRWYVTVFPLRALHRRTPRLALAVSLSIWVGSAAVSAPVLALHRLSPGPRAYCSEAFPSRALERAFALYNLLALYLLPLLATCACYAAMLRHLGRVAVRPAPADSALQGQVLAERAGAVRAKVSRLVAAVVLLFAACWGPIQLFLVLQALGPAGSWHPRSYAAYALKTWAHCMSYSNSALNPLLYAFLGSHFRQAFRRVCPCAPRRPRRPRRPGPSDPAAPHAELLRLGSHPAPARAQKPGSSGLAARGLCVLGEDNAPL
Sequence of D(2) dopamine receptor (Homo sapiens) (P14416 whole entry, looked up): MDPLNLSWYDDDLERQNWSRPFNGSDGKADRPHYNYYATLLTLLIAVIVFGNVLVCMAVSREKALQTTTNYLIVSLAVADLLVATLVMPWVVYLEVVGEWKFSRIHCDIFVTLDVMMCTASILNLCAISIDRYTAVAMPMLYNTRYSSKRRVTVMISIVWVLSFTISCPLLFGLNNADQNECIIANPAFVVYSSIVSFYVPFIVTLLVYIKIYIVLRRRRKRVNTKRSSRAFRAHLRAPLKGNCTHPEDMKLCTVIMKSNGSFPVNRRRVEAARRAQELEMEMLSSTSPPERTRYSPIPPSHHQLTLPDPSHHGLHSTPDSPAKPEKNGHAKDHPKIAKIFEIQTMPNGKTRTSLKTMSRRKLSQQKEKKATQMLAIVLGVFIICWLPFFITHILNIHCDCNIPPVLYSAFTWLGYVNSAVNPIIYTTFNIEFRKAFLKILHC
Sequence of Gonadotropin-releasing hormone receptor (Homo sapiens) (P30968 whole entry, looked up): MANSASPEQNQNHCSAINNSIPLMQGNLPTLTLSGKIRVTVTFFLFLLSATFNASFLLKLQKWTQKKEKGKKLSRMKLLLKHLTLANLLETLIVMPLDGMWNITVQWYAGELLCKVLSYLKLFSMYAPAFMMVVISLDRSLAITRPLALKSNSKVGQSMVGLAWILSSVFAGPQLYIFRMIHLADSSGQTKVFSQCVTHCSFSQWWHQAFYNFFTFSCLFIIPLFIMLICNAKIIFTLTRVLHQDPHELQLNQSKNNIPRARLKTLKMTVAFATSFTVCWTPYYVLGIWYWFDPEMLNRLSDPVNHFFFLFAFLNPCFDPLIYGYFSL

| Compound | Potency [1] | Potency [2] | Potency [3] | Potency [4] | Potency [5] | Potency [6] | Potency [7] | Potency [8] | Potency [9] | Potency [10] | Potency [11] | Potency [12] | Potency [13] | Potency [14] | Potency [15] | Potency [16] | Potency [17] | Potency [18] | Potency [19] | Potency [20] |
| --- | --- | --- | --- | --- | --- | --- | --- | --- | --- | --- | --- | --- | --- | --- | --- | --- | --- | --- | --- | --- |
| Cc1ccc([N+](=O)[O-])cc1N | inactive | inactive | inactive | inactive | inactive | inactive | inactive | inactive | inactive | inactive | inactive | inactive | inactive | inactive | inactive | inactive | inactive | inactive | inactive | – |
| O=Nc1ccc(O)cc1 | inactive | inactive | inactive | inactive | – | inactive | inactive | – | – | inactive | inactive | inactive | inactive | inactive | inactive | inactive | inactive | inactive | inactive | inactive |
| OCCOCCOCCO | inactive | inactive | inactive | inactive | inactive | inactive | inactive | inactive | inactive | inactive | inactive | inactive | inactive | inactive | inactive | inactive | inactive | inactive | inactive | – |
| CCN(CC)C(=S)SSC(=S)N(CC)CC | 96.9 nM (active) and 99.2 nM (active) and 29.8 µM (active) | inactive | inactive | inactive | – | – | – | – | – | – | – | – | – | inactive | 1190 nM (active) | inactive | inactive | inactive | inactive | inactive and 25.1 µM (active) |
| Cc1cc(C2(c3cc(C)c(O)cc3C)OS(=O)(=O)c3ccccc32)c(C)cc1O | 21.7 µM (active) and 19.3 µM (active) | inactive | inactive | inactive | inactive | inactive | inactive | inactive | inactive | inactive | inactive | inactive | inactive | inactive | inactive | inactive | inactive | – | – | – |
| C=CCOC(=O)c1ccccc1C(=O)OCC=C | inactive | inactive | inactive | inactive | inactive | inactive | inactive | inactive | inactive | inactive | inactive | inactive | inactive | inactive | inactive | inactive | inactive | inactive | inactive | – |
| Cn1cc[nH]c1=S | 54.4 µM (active) and inactive | 27.3 µM (active) and inactive | inactive | inactive | – | – | – | – | – | – | – | – | – | inactive | inactive | inactive | inactive | inactive | – | inactive |
| CCC(C)(O)CCCC(C)C (stereo unspecified) | inactive | inactive | inactive | inactive | – | inactive | inactive | inactive | inactive | inactive | inactive | inactive | inactive | inactive | – | inactive | inactive | inactive | inactive | – |
| CCCCCCC(=O)O | inactive | inactive | inactive | inactive | inactive | inactive | inactive | inactive | inactive | inactive | inactive | inactive | inactive | inactive | inactive | inactive | inactive | – | inactive | – |
| O=C1CCc2ccccc2O1 | inactive | inactive | inactive | inactive | inactive | inactive | inactive | inactive | inactive | inactive | inactive | inactive | inactive | inactive | inactive | inactive | inactive | inactive | inactive | – |
| O=C(O)CS | inactive | inactive and 61.6 µM (active) | inactive | inactive | – | inactive | inactive | – | – | inactive | inactive | – | inactive | inactive | – | inactive | inactive | inactive | inactive | inactive |
| NNCCc1ccccc1 | inactive | 3.87 µM (active) and 8.41 µM (active) | inactive | inactive | inactive | inactive | inactive | – | inactive | – | – | – | – | inactive | inactive | inactive | inactive | inactive | inactive | – |
| CC(=O)OCC(COC(C)=O)OC(C)=O | inactive | inactive | inactive | inactive | – | inactive | inactive | – | – | – | – | – | – | inactive | – | inactive | inactive | inactive | – | inactive |
